# In PubChem BioAssay (NCI):
# This is part of a sample that, as a whole, favours compounds with a hit. Of some 83,000 tested, about 20% had one in any assay.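 Values shown are percent growth following 48 h exposure of cells in 96-well plates to a single concentration of compound; below 10 was considered active.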 A number with no mark means an inactive call. Activity calls are given as the source filed them.
# Test system: HL-60(TB) leukemia
# Test: NCI-60 one-dose screen, 48 h (100 = growth as untreated, 0 = no growth, -100 = all killed)
# Conditions: 10 µM unless noted
row,Structure (SMILES),growth
1,C#CCSc1nnnn1-c1ccccc1,92.7%
2,NCCCNc1nc2ccc(Cl)cc2c2c(=O)c3cc(F)ccc3sc12,34.9%
3,Nc1c(C(=O)Nc2ccccc2)sc2nc3c(cc12)CCC3,60.9%
4,Nc1ccn(Cc2nnc(CCC(=O)c3nc4ccccc4[nH]3)o2)c(=O)n1,80.5%
5,O=C(Cn1cc(COc2ncnc3c2cnn3-c2ccccc2)nn1)Nc1cccc2ccccc12,101%
6,O=[N+]([O-])c1cccc(SSc2cccc([N+](=O)[O-])c2)c1,93.6%
7,CCCCCCCCCCCC[n+]1ccc(CCCCCCCCC)cc1,-53.3% (active)
8,CCN1CCCC(N2c3ccccc3Sc3ccccc32)C1 (centres undefined),93.1%
9,O=C1CC(c2ccccc2)Cc2nc3ccc(Cl)cc3cc21 (centres undefined),-20.7% (active)
10,CCCCCCCCCCC(C)Br (centres undefined),93.1%
11,CSc1nc(-c2ccco2)c2c(N)[nH]nc2n1,82.9%
12,C#CCOc1ccc2nc(CCl)c(Cl)c(Nc3cccc(C(F)(F)F)c3)c2c1,56.1%
13,CCCCC1Nc2nc(SC)n(C)c(=O)c2CN(Cc2ccccc2)C1=O (centres undefined),111%
14,C#CCn1cnc2cnc(Nc3cccc(NC(=O)CCl)c3)nc21,-7.95% [6.25 µM] (active)
15,COc1cccc(-c2ccc3c(c2)C2CCN(Cc4ccccc4)C3C2)c1 (centres undefined),46.2%
16,C=C1C(=O)O[C@H]2[C@H]1CC/C(COC(=O)NCc1cc(OC)cc(OC)c1)=C\CC[C@@]1(C)O[C@@H]21,-20.1% (active)
17,NS(=O)(=O)c1ccc(NC2=C(Cl)C(=O)c3ccccc3C2=O)cc1,87.6%
18,O=C(c1ccccc1)N(C(=S)NCCc1ccc(Cl)cc1)c1ccc(Cl)cc1,23%
19,CCCN1C(=O)N(CCC)C2C1NC(=S)N2/N=C/C=C/c1ccccc1OC (centres undefined),-42.1% (active)
20,NS(=O)(=O)c1ccc(N=Nc2ccc(-c3nn4cc(-c5ccccc5)nc4s3)cc2)cc1,91.5%
21,COc1ccc(-c2[nH]ncc2-c2cc3c(c(OC)c2)OCC(=O)N3)cc1,11.3%
22,O=C(Nc1cccc(-n2cc(-c3ccncc3)c(-c3ccc(O)c(Cl)c3)n2)c1)c1cc(C(F)(F)F)cc(C(F)(F)F)c1,58.9%
23,O=c1[nH]cc(/C=N\Nc2ccccc2)c(=O)[nH]1,0.751% (active)
24,CCCCCCNC(=O)Nc1ncnc2c1ncn2-c1ccccc1,109%
